Hits are enriched below; roughly 18% of the tested compounds scored in any of these assays.
TDP1 cell CPT = DT40-hTDP1 cell growth loss with CPT | 420,000 compounds, 12% hits | Potency, µM (titrated, usually from 46.2 µM), without a hit: at the highest dose activity change, negative = growth inhibition, usual class: inhibitors | chicken DT40 Tdp1-/-;hTDP1 cells + 20 nM CPT, ATP luminescence, 48 h; also: potency is read from the fitted curve at half-maximal effect; nearly all actives have a fitted effect of over 55% in size
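Chicken DT40 Tdp1-/- cells stably complemented with human TDP1 were seeded at 400 cells/well in medium containing 20 nM camptothecin, exposed to pin-transferred compounds, and grown at 37 °C for at least 48 hr. Viability was read as ATP luminescence.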
RORg inh = ROR gamma (mouse) transcription inhibition; AID 2551; Potency, µM (series often up to 53.6 µM), inactives show top-dose activity change, negative = inhibition, actives largely listed as inhibitors; P51450; 310,000 compounds, 5.4% hits; Drosophila S2 Gal4-RORgamma UAS-luciferase reporter, 20 h; also: potency is read from the fitted curve at half-maximal effect; nearly all actives have a fitted effect of over 60% in size
Target sequence (P51450 whole entry, looked up, the tested form may be a part): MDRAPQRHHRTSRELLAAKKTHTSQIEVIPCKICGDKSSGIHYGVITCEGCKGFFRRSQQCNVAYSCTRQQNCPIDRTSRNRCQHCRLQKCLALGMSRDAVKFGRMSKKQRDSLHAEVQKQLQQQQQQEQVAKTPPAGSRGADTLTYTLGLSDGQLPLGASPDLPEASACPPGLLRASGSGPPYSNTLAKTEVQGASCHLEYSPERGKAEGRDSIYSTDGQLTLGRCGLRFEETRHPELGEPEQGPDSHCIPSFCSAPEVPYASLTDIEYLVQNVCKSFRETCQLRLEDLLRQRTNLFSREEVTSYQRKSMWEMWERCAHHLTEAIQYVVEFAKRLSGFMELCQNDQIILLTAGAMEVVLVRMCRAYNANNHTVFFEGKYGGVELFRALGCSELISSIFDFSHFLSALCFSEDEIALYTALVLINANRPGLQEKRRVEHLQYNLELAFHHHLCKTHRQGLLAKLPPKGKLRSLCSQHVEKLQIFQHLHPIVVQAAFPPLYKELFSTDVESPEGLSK
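Read-out: Photinus luciferase luminescence; inhibitors lower reporter signal. Insect Schneider cells with Gal4-ROR gamma fusion under metallothionein promoter, UAS reporter; 700 uM final copper sulfate induction, 20 hr, ambient temperature.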
IL1B secr inh = inhibitors of inflammasome signaling (IL-1 beta secretion); THP-1 LPS/ATP IL-1B secretion, AlphaLISA, 16 h; active compounds read low; activity change, % at 57.5 µM; 360,000 compounds, 4.7% hits; in the data active = activity change below about -50%; inconclusive = mostly about -30% to -49%
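THP-1 cells pretreated 1 hr with compounds (up to 57.5 uM final), then stimulated with LPS (250 ng/mL final) plus ATP (1.25 mM final); secreted IL-1B measured by AlphaLISA after 16 hr, decreased signal indicating inhibition.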
DT40 TDP1 no CPT = qHTS for Inhibitors of human tyrosyl-DNA phosphodiesterase 1 (TDP1): qHTS in cells in absence of CPT | DT40 Tdp1-/- hTDP1 cells, no CPT, ATP luminescence, 48 h | Potency, µM (doses to about 46.2 µM), for the others: at the highest dose activity change, negative = growth inhibition, usual class: inhibitors | 420,000 compounds, 15% hits; also: potency is read from the fitted curve at half-maximal effect; nearly all actives have a fitted effect of over 55% in size
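A cellular qHTS used chicken DT40 cells lacking endogenous Tdp1 but carrying stably transfected human TDP1. Compounds were applied without camptothecin, and cell growth kinetics were judged by ATP-dependent luminescence after ≥48 hr.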
LDHA block = blocks human lactate dehydrogenase A; activity change, % (values are at about 110 or 230 µM); P00338; purified LDHA, NADH/diaphorase-resazurin fluorescence; active compounds read low; 480,000 compounds, 0.15% hits; AID 1347041; in the data active = activity change below about -30%; inconclusive = mostly about -25% to -30%;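 also: plate controls were DMSO wells for no effect and wells without enzyme for full effect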
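Human LDH5 (2 nM) was incubated with 0.06 mM NADH and 0.2 mM pyruvate for 5 min at room temperature in Tris pH 7.4. Remaining NADH was coupled through diaphorase/resazurin, and resorufin fluorescence was read at 0 and 20 min.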
Gal4-VP16 FLuc = counter-screen for ROR gamma inhibitors: Gal4-VP16 reporter | Drosophila S2 Gal4-VP16 UAS-luciferase, luminescence, 20 h | Potency, µM (doses to about 53.6 µM), for inactives: at the highest dose activity, negative = inhibition, actives largely listed as inhibitors | 310,000 compounds, 3.5% hits;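 also: Gal4-VP16 expression switched on by copper sulfate through the metallothionein promoter; potency is read from the fitted curve at half-maximal effect; nearly all actives have a fitted effect of over 50% in size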
* hit, by the source's call; i = inactive; ? = inconclusive; / = no result shown; [ ] = dose if it differs, or a comment. Unless noted, calls follow the shape of the dose curve; as a rule, active = well fitted curve in the direction sought with a large enough effect; inconclusive = small, poorly fitted or top-dose-only effect, or another doubt; inactive = no such curve, though single readings can be large; an effect the other way counts as inactive or inconclusive. Unless noted, % is scaled to controls: 0 for no effect and ±100 for the full control effect.

SMILES | TDP1 cell CPT | RORg inh | IL1B secr inh | DT40 TDP1 no CPT | LDHA block | Gal4-VP16 FLuc
CCCC(=O)C1=C(c2ccc(C)cc2)N(C(=O)CCC)n2cnnc2S1 | ? | / | / | 16µM* | -5 | /
COc1ccc(CCN2C(=O)CN(C3CCC(C)CC3)C(=O)C2c2ccc(OC(C)C)c(OC)c2)cc1OC (stereo unspecified) | 16µM* | / | / | ? | 1 | /
Cc1cc(C(=O)N2CCN(c3ccccc3)CC2)no1 | 1% | 8% | -20 | 1% | 2 | 2%
CNC(=O)c1cc(NC(=O)CCn2nc(-c3ccc(Cl)cc3)c3ccccc3c2=O)ccc1OC | / | / | / | / | 5 | /
Cn1c(=O)c2c(nc(N/N=C/c3cccs3)n2Cc2ccccc2)n(C)c1=O | ? | ? | 23 | 23µM* | -5 | ?
CCOC(=O)C1(CCOc2ccccc2)CCN(Cc2ccc(O)c(OC)c2)CC1 | ? | 32% | -28 | 18µM* | -6 | -3%
COc1ccc(/C=C2/N=C(SCC(=O)Nc3cc(C)on3)N(c3ccccc3)C2=O)cc1 | 6% | -18% | 28 | 9% | -1 | ?
COCCNC(=O)c1cnc2sc(N3CCC(C)CC3)nn2c1=O | -5% | / | / | -5% | 2 | /
COc1ccc(CNC(=O)C[C@H]2C(=O)N(Cc3ccccc3)C[C@@H]2Cc2ccccc2)cc1 | ? | 39% | -16 | 18µM* | 2 | -13%
Cc1ccc(N(C(=O)Cc2cccs2)C(C(=O)NC2CCCC2)c2ccncc2)cc1 (stereo unspecified) | ? | 8% | 6 | -25% | -7 | 5%
CN(CC(=O)Nc1cccc(F)c1)C(=O)c1cccc(C(=O)N(C)CC(=O)Nc2cccc(F)c2)n1 | / | / | / | / | -3 | /
Cc1cc(N2CCN(c3ccccc3)CC2)n2c(n1)nc1ccccc12 | -26% | 0% | 5 | ? | -9 | -5%
Cc1ccc(C2=NN(C(=O)CCl)C(c3cccs3)C2)o1 (stereo unspecified) | 2.1µM* | ? | -102* | 2.6µM* | 0 | ?
CC(=O)C(Sc1nc(C)cc(C)n1)c1ccccc1 (stereo unspecified) | / | / | / | / | 1 | /
CCc1ccc(S(=O)(=O)Nc2cccc(-c3ccc4nnc(C)n4n3)c2)s1 | 23µM* | / | 49 | 16µM* | 2 | /
Cc1ccc(NC(=O)CN2CCN(Cc3ccccc3)CC2)cc1Cl | -24% | / | 1 | 29µM* | 0 | /
CCC[C@@H](CN1CCC[C@H]1CN1C(N)=NC[C@H]1CC(C)C)N1C[C@@H](Cc2ccccc2)N(CCc2ccc(Cl)c(Cl)c2)C1=N | 21µM* | / | -69* | ? | -12 | /
COc1ccc(CNc2ccc(C)cc2)cc1Br | -1% | 43% | ? | ? | 7 | -13%
Cc1cccc2cc(CN(C(=O)c3ccc(C(F)(F)F)cc3)C3CC3)c(N3CCC(O)CC3)nc12 | -4%[9.04 µM] | / | / | ? | / | /
COc1ccc(OC)c(CNC(=O)c2c(-c3ccc(C)cc3)nnc3ccccc23)c1 | / | / | / | / | -18 | /
CN1CCN(NC(=O)c2cn(-c3ccccc3)nc2-c2cccc(Br)c2)CC1 | ? | -30% | -136* | ? | 1 | -19%
COCCOc1ccc(C(=O)NC(C)(C)C)cc1Br | / | / | / | / | 2 | /
COc1ccc2[nH]c(=O)c(CN(C)C(=O)c3ccccn3)cc2c1 | / | / | / | / | 7 | /
COc1cccc(F)c1-c1nc(C)c(C(=O)Nc2cccnc2)s1 | / | / | / | / | -2 | /
O=C(NC(=S)NC1CCS(=O)(=O)C1)c1ccccc1 (stereo unspecified) | 2% | 17% | -15 | 6% | 0 | -9%
SMILES | TDP1 cell CPT | RORg inh | IL1B secr inh | DT40 TDP1 no CPT | LDHA block | Gal4-VP16 FLuc
O=C(CSc1nc(-c2ccccc2)c(-c2ccccc2)[nH]1)NCCN1C(=O)CSC1=O | 13µM* | -20% | 4 | 15µM* | 1 | -1%
CCOc1c2ccc(C(=O)N[C@H](C)C3CCCCC3)cc2nn1CCOC | 1.8µM* | 42% | 42 | 1µM* | -5 | -9%
COc1ccc(OC)c(NC(=O)C23CCC(C)(C(=O)C2)C3(C)C)c1 (stereo unspecified) | 5% | -13% | -5 | 0% | 3 | -9%
CCOC(=O)N1CCC(NC(=O)c2ccc3c(c2)N(Cc2ccc(Cl)cc2)C(=O)c2ccccc2S3=O)CC1 (stereo unspecified) | ? | / | / | 23µM* | -5 | /
Cc1ccc(S(=O)(=O)O/N=C2\CCCc3ccccc32)cc1 | -22% | -2% | 25 | -1% | 19 | 12%
CN(C)CCCN(C(=O)c1ccc2c(c1)OCCO2)c1nc2cc3c(cc2s1)OCO3 | ? | -7% | i | -23% | -8 | 4%
Cn1c(SCc2csc(-c3ccc(Cl)cc3)n2)nnc1C1CC1 | / | / | / | / | 4 | /
O=C(Nc1nc2c(s1)CCCC2)c1ccc(S(=O)(=O)N2CCCc3ccccc32)cc1 | ? | 11µM* | -1 | ? | -9 | ?
Clc1ccc(-c2csc(Nc3cccnc3)n2)cc1 | -3% | -4% | -80* | -22% | 1 | 1%
Cc1cccc(C)c1NC(=O)c1ccc(-c2cc(F)ccc2F)o1 | 18µM* | / | -4 | 16µM* | / | /
c1ccc(CCn2c(C3CC3)nc3ccccc32)cc1 | ? | ? | 8 | 26µM* | -7 | -16%
CCCNS(=O)(=O)c1cccc(C(=O)OCc2cc(=O)oc3cc(OC)ccc23)c1 | 1µM* | -1% | 31 | 1µM* | -3 | 12%
COc1ccc(NC(=S)Nc2ccccc2)cn1 | 11% | -12% | -11 | 8% | 4 | 26%
CCCCN(CC)C(=O)c1cc2c(=O)[nH]c3ccc(C)cc3c2s1 | ? | 23% | 0 | ? | -1 | -6%
CC(C)(C)OC(=O)N1CCC(C(=O)Nc2cccc(C(=O)N3CCCCC3)c2)CC1 | -16% | / | -4 | -4% | 0 | /
COC(=O)c1c(SCC(=O)Nc2ccccc2OC)[nH]c2ccccc2c1=O | 23µM* | / | / | ? | 0 | /
Cc1ccc(CN(C)C(=O)Cc2n[nH]c(=O)c3ccccc23)c(C)c1 | / | / | / | / | -1 | /
O=C(CSc1ncccn1)Nc1nc2cc3c(cc2s1)OCCO3 | / | / | / | / | -2 | /
Cc1ccccc1C(=O)N1CCN(c2ccc(NC(=O)c3ccco3)cc2Cl)CC1 | 15µM* | ? | -89* | 9.2µM* | -5 | 6.3µM*
COc1ccc(-c2[nH]nc3c2C(c2ccc(F)cc2)C2=C(CC(C)(C)CC2=O)N3)cc1 (stereo unspecified) | / | / | / | / | -3 | /
CCCCCc1cc(=O)oc2c(C(CCN3CCN(c4ccccc4)CC3)c3ccc4c(c3)OCO4)c(OC)cc(OC)c12 (stereo unspecified) | 26µM* | 0% | 18 | 16µM* | -4 | -2%
COc1ccc(C(=O)Oc2ccccc2C)cc1Br | / | / | / | / | 7 | /
Cc1cc(Cl)c(OCCOCCN2CCNCC2)c(Cl)c1 | ? | / | -23 | 12µM* | 0 | /
O=C(N/N=C/c1ccc(Cl)cc1)C1CC1 | / | / | / | / | 3 | /
Cc1nc2ncnn2c(N2CCOCC2)c1Cc1ccccc1 | / | / | / | / | 1 | /
C=CCOc1ccccc1OC[C@H](O)CNC(C)C | / | -10%[2.98 µM] | / | / | / | -12%[17 µM]

Assay outcomes deposited in PubChem by National Center for Advancing Translational Sciences (NCATS).
